From PubChem
In the library only some 3.1% were active in any assay of this set; here they are far more common.
ATG4B inh: inhibitors of human ATG4B cysteine protease | Q9Y4P1 | actives 0.51% (n = 340,000) | inhibition, % at 8.33 µM | ATG4B cleavage of LC3-PLA2, NBD-HPC fluorescence, 1 h; in the data active = inhibition above about 40%
Target sequence (Q9Y4P1 whole entry, looked up): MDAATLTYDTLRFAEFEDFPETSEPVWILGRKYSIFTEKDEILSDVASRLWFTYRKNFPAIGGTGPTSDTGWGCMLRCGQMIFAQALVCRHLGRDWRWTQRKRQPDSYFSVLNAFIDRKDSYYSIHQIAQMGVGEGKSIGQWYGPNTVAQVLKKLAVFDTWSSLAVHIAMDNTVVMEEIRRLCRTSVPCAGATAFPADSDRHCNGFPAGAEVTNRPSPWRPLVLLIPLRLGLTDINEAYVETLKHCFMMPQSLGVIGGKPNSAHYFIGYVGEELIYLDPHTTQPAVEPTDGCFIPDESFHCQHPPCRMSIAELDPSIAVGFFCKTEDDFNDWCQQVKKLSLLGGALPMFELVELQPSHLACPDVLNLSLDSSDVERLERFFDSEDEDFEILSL
SUMO Mot1 rescue: SUMOylation pathway inhibition by Mot1-301 growth rescue. S. cerevisiae Mot1-301 growth rescue, ATP luminescence, 38.5C; percent above DMSO median, 100 means doubled. growth rescue, % at 18.8 µM. AID 2716. actives 1% (n = 320,000);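 active = every valid replicate shows activation above 250% relative to neutral control wells; inactive = the rest, any valid replicate at or below 250%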
FAS-TE inh: FAS thioesterase (human) inhibition. AID 602261. P49327. actives 0.67% (n = 360,000). inhibition, % at 15 µM. recombinant FAS-TE, OMFH fluorogenic substrate, fluorescence endpoint;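 active = compounds whose normalised, plate-corrected inhibition of enzyme fluorescence in the single-dose primary screen is 50% or more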
Calb FLC: affects C. albicans growth with fluconazole; actives 0.57% (n = 300,000); growth inhibition, % (test concentration not listed); C. albicans CaCi-2 (fluconazole-resistant clinical isolate) + fluconazole, Alamar Blue growth, 48 h;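 active = growth inhibition above about 58% in most replicates, limit read from the data, passing the limit was not always enough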;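 note: all wells also contain fluconazole at 8 µg/ml as a sub-toxic cotreatment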
NadD inh: inhibitors of Staphylococcus aureus NadD. purified NadD enzyme, colorimetric absorbance read-out. inhibition, % at 20 µM. actives 0.78% (n = 360,000). AID 602399; in the data active = inhibition above about 26%
FAS-TE conf: FAS thioesterase (human) inhibition, confirmation; inhibition, % at 15 µM; recombinant FAS-TE, OMFH fluorogenic substrate, fluorescence; AID 624325; shares compounds with FAS-TE inh; actives 45% (n = 2,300);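 active = compounds inhibiting the enzyme by at least 50% at 15 µM in any one of the replicates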
NadD inh conf: NadD (S. aureus) inhibition, single concentration confirmation | shares compounds with NadD inh | purified S. aureus NadD, colorimetric enzyme assay | inhibition, % at 20 µM | actives 13% (n = 2,000); in the data active = inhibition mostly above about 42%, no sharp cut-off; inactive = mostly below about 42%
A number is an active result; n = inactive; x = not tested or not shown.

SMILES	ATG4B inh	SUMO Mot1 rescue	FAS-TE inh	Calb FLC	NadD inh	FAS-TE conf	NadD inh conf
COc1ccc(NC(=O)CC(C)C)c([N+](=O)[O-])c1	n	n	n	n	n	x	x
O=C1C=CC(=O)N1N(c1ccccc1)c1ccccc1	n	n	n	n	n	x	x
COc1ccc(C(C)=O)cc1CSc1nc2ccccc2c(=O)n1-c1ccccc1	n	n	n	n	n	x	x
Cc1nn(-c2ccccc2)c(N2CCCC2)c1/C=N/NC(=O)c1cccc(S(=O)(=O)Nc2ccc(Cl)cc2)c1	n	x	50.5	n	53.5	n	55.2
COc1ccc(COC(=O)c2ccc(S(=O)(=O)N3CCCCC3)cc2)cc1OC	n	n	n	x	n	x	x
Cc1cc2cc(CN(Cc3cccs3)C(c3nnnn3C(C)(C)C)C(C)C)c3nnnn3c2cc1C (stereo not given)	n	x	51.9	n	30.9	n	n
CC(N=C(NS(=O)(=O)c1ccc(Cl)cc1)c1ccccc1)C(=O)O (stereo not given)	n	n	n	n	n	x	x
Cc1ccc(/C=N\NC(=O)c2cc(OCC(F)(F)F)ccc2OCC(F)(F)F)cc1	n	n	n	n	n	x	x
COc1ccc(C2=NN(C(=O)CSc3nc(=O)n4cc(C)ccc4n3)C(c3ccc(C)cc3)C2)cc1 (stereo not given)	n	n	69	n	49	40	n
COc1ccccc1CNC(=O)Cn1c(=O)c2cccn2c2cccnc21	n	n	n	n	n	x	x
COc1ccc2c(c1)[C@@H]1[C@H](CO2)[C@H](c2ccccc2)[C@]2(C)C(=O)NCC(=O)N12	n	n	n	x	n	x	x
O=C(COc1ccc(S(=O)(=O)N2CCOCC2)cc1Cl)NCc1ccc2c(c1)OCO2	x	x	n	x	n	x	x
Cc1ccc(NC(=O)N(Cc2ccc3c(c2)OCO3)Cc2cc3cc4c(cc3[nH]c2=O)OCCO4)cc1	n	n	75.1	n	34.1	n	n
O=C(Nc1cccc(S(=O)(=O)NC2=NCCCCC2)c1)c1cc(-c2ccc(Cl)cc2)nc2ccccc12	n	n	57.3	n	26.1	n	n
O=C(Nc1ccc(N2CCOCC2)cc1)c1ccc(COc2ccccc2)cc1	n	n	n	n	n	x	x
COc1ccc(S(=O)(=O)N(C)C[C@@H]2OCCCC[C@H](C)Oc3ccc(NC(=O)Nc4ccc(C(F)(F)F)cc4)cc3C(=O)N([C@H](C)CO)C[C@H]2C)cc1	x	x	85	x	30	n	n
COc1ccc(CCCNC(=O)C2Cc3c(-c4ccc(NC(C)=O)cc4)ccnc3O2)cc1 (stereo not given)	x	x	n	x	n	x	x
O=C1CCCCCN1Cc1nnc(SCc2nc3ccccc3s2)n1-c1ccccn1	n	n	n	n	n	x	x
O=[N+]([O-])c1ccc(Nc2nc(N/N=C\c3ccc4c(c3)OCO4)nc(N3CCCCC3)n2)cc1	n	n	56.3	n	45.3	n	n
NC(=O)[C@H]1CC2(CC(c3cccc(NC(=O)COc4ccc(Cl)cc4)c3)=NO2)CN1C(=O)CC(c1ccccc1)c1ccccc1 (stereo not given in full)	n	n	64	n	37	n	50
COc1ccc(C(=O)NNC(=O)CCc2ccccc2OC)cc1	n	n	n	n	n	x	x
C#CCN(C[C@H]1[C@H](OC(=O)NCc2ccccc2F)[C@H](OC(=O)NCc2ccccc2F)C[C@H]2C(=O)N(c3ccccc3)C(=O)[C@@H]12)S(=O)(=O)c1ccc(C)cc1	x	x	54	x	30	n	n
Cn1cnnc1SCc1ccc(C(=O)N/N=C(/CCC(=O)O)c2ccc(C(C)(C)C)cc2)cc1	n	x	n	x	n	x	x
Cc1ccc(S(=O)(=O)N(C)C)cc1NC(=O)COC(=O)c1ccc2c(=O)n3c(nc2c1)CCC3	n	n	n	n	n	x	x
CCOC(=O)C1CCN(c2ccc([N+](=O)[O-])cc2S(=O)(=O)N2CCOCC2)CC1	n	n	n	n	n	x	x
SMILES	ATG4B inh	SUMO Mot1 rescue	FAS-TE inh	Calb FLC	NadD inh	FAS-TE conf	NadD inh conf
O=C(NNc1nc(-c2ccccc2)c2cc(Br)ccc2n1)c1ccc(S(=O)(=O)N2CCCCC2)cc1	n	n	74	n	37	n	n
N#Cc1cccnc1N1CCN(C(=O)c2cccc3c2C(=O)c2ccc(-c4ccc(Cl)c(C(F)(F)F)c4)cc2S3(=O)=O)CC1	n	n	80	x	35	n	n
CCCOc1ccc(C(=O)Nc2ccc(CN3CCOCC3)cc2)cc1	n	n	n	n	n	x	x
COc1ccc(-c2nn(-c3ccccc3)cc2/C=N/NC(=O)c2cccc(S(=O)(=O)Nc3ccccc3Cl)c2)cc1	n	n	58.7	n	41.8	n	n
NC(=O)[C@H]1CC2(CC(c3cccc(NC(=O)CC(c4ccccc4)c4ccccc4)c3)=NO2)CN1C(=O)C(c1ccccc1)c1ccccc1 (stereo not given in full)	n	n	67	n	33	n	n
O=C(CN(C(=O)c1csnn1)c1cccc(F)c1)NCc1ccc2c(c1)OCO2	n	n	n	n	n	x	x
NC(=O)[C@@H]1CC2(CC(c3cccc(NC(=O)CC(c4ccccc4)c4ccccc4)c3)=NO2)CN1C(=O)COc1ccc(Cl)cc1 (stereo not given in full)	n	n	60	n	39	n	n
COc1ccccc1C(=O)N/C(=C\c1cn(S(=O)(=O)N(C)C)c2ccccc12)C(=O)N1CCCCC1	n	n	n	n	n	x	x
NC(=O)[C@H]1CC2(CC(c3cccc(NC(=O)CC(c4ccccc4)c4ccccc4)c3)=NO2)CN1C(=O)c1ccccc1C(=O)c1ccccc1 (stereo not given in full)	n	n	75	n	44	n	n
Cc1ccc([N+](=O)[O-])cc1S(=O)(=O)Nc1ccc(-c2ccc(N3CCCC3)nn2)cc1	n	n	53.8	n	37.7	50.5	n
COc1ccc(C2CC(c3cccs3)=NN2C(=O)CSc2nc(=O)n3ccc(C)cc3n2)cc1 (stereo not given)	n	n	57	n	46	57	n
Cc1ccc(S(=O)(=O)Nc2cccc(-c3ccc(N4CCCCCC4)nn3)c2)c(C)c1	n	n	58.9	n	41.7	60.1	n
O=C(Nc1cccc(S(=O)(=O)NC2=NCCCCC2)c1)c1cc(-c2ccccc2)nc2ccccc12	n	n	n	n	n	x	x
